From PubChem BioAssay come the findings set out here.

As usually defined, the viability is a read-out of living cells in per cent, often relative to untreated cells. A word on the inhibition: it is the drop in the measured response relative to a control, in per cent.

Several values for one entry are separate records, joined by “and”; a condition that tells them apart may be missing. Equal values may be shown once. Activity calls are given as the source filed them. Unless noted, how the calls were made is not given here.

Assay [1] can be described thus: liver-stage malaria parasite growth inhibition, primary screen, cell-based, HepG2, luciferase luminescence, HepG2 viability (AID 624349; in the data active means parasite load remaining mostly below about 12%, no sharp cut-off; inactive means mostly above about 10%;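 further: 100% = mean of DMSO negative control wells on the same plate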). The settings on record: P. berghei liver stage in HepG2, luciferase luminescence, concentration not given here; parasite load remaining: stronger effect = lower value; viability: measured here: HepG2 viability without parasites.
The subject of assay [2] is Hepatitis C virus NS3 helicase. The assay is described as follows: HCV NS3 helicase inhibitors, primary screen, biochemical, fluorescence polarization, LOPAC1280 library (AID 687035; in the data active means inhibition above about 37%). The settings on record: Purified HCV NS3 helicase, Cy5-dT15 ssDNA binding fluorescence polarization; stronger effect = higher value; concentration not given here.
Assay [3] can be described thus: Cy5 fluorescence quenching or enhancement artefacts, artefact control for HCV NS3 helicase inhibitor project, biochemical, LOPAC1280 (AID 687037). The conditions noted are these: Cy5-DNA-NS3h complex fluorescence interference counterscreen. (In general: Counterscreens check selectivity or assay interference.)
The nature of assay [4]: Cy5 fluorescence interference with SSB-bound oligo, artefact control for HCV NS3 helicase inhibitor project, biochemical, NIH Clinical Collection, E. coli SSB (AID 743268).
The subject of assay [5] is Hepatitis C virus NS3 helicase. The assay is described as follows: HCV NS3 helicase inhibitors, primary screen, biochemical, fluorescence polarization, NIH Clinical Collection (AID 743270). The settings on record: NS3 helicase binding to Cy5-dT15 DNA, stronger effect = higher value, concentration not given here. For orientation: In fluorescence polarisation assays a small probe gives low polarisation when free and higher when bound to something large.

For assay [6], the target named is Single-stranded DNA-binding protein (Escherichia coli (strain K12)) (UniProt P0AGE0). The assay is described as follows: E. coli SSB displacement from DNA, counter-screen for HCV NS3 helicase inhibitor project, biochemical, fluorescence polarization, NIH Clinical Collection (AID 743271; in the data active means inhibition above about 28%). The settings on record: stronger effect = higher value, concentration not given here.
Assay [7] can be described thus: fluorescence interference in NS3h assay format, artefact control for HCV NS3 helicase inhibitor project, biochemical, NIH Clinical Collection (AID 743272).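 Further: HCV NS3 helicase with a Cy5 labelled single stranded DNA probe.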 The settings on record: fluorescence interference counterscreen, stronger effect = lower value.
Assay [8] has as its system Neuropilin-2 / VEGF-C interaction (human). The assay is described as follows: inhibitors of NRP2–VEGF-C binding, biochemical, microplate binding format, z-score (AID 743281). The settings on record: microplate NRP2/VEGF-C binding assay; stronger effect = lower value.
Assay [9] in a line: stimulators of nuclear beta-catenin in C2C12, primary screen, imaging, WNT3A-conditioned medium, mouse C2C12, NPC library (AID 1117326; in the data active means nuclear beta-catenin stimulation mostly above about 4.2%, no sharp cut-off; inactive means mostly below about 10%). The settings on record: stronger effect = higher value.
The nature of assay [10]: stimulators of insulin release from INS-1E, primary screen, cell-based, 5 mM glucose, NPC library (AID 1117329;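 active means compound raises insulin release from rat beta cells at 5 mM glucose, no numeric limit stated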). The conditions noted are these: rat INS-1E insulin secretion, at 10 µM, stronger effect = higher value.
The nature of assay [11]: growth inhibition of GSK3B-pretreated HCT116 cells – cell-based, CellTiter-Glo, 0.2 to 20 µM (AID 1117336;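 active means compounds lowering colon cancer cell viability after pretreatment blocking the GSK3B kinase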). The conditions noted are these: HCT116 viability after GSK3B inhibitor, at 20 µM, stronger effect = higher value. Background: ATP-based viability assays read luminescence as a measure of living cells.
A short description of assay [12]: inhibition of endothelial tube formation, primary screen, imaging, VEGF stimulated, CD31 staining, tube area, NPC library (AID 1117340;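 active means compound that reduces growth-factor-driven endothelial tube area in a mixed cell culture, no cutoff stated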). The settings on record: VEGF-stimulated ADSC/ECFC co-culture, at 10 µM, stronger effect = higher value.
Assay [13] is described as follows: glucagon-like peptide 1 release enhancers, primary assay, NCI-H716 cell line, NPC library (AID 1117341;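 active means compound raises GLP1 secretion from the human gut endocrine cells, with no numeric limit stated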). The settings on record: NCI-H716 cells, at 10 µM, stronger effect = higher value.
Assay [14] in a line: HCT116 colon cancer cell growth inhibition, primary screen, CellTiter-Glo luminescence, NPC library (AID 1117342;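 active means compounds that lower survival of HCT116 colon cancer cells in the luminescence readout, no numeric limit stated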). The settings on record: at 20 µM (top of the series).
Assay [15] can be described thus: CellTiter-Glo luminescent readout of SW480 viability loss, NPC library primary (AID 1117343;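 active means compounds that lower viability of the colon cancer cells in the luminescence readout, with no numeric limit stated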). The conditions noted are these: CellTiter-Glo luminescence; at 20 µM (top of the series).
Assay [16] can be described thus: decreased DLD-1 cellular survival, CellTiter-Glo luminescent readout, NPC compound collection, primary HTS (AID 1117346;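 active means compounds that lower survival of DLD-1 colon cancer cells in the luminescence readout, no cutoff given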). The conditions noted are these: DLD-1 viability, CellTiter-Glo luminescence; at 20 µM (top of the series).

Turning to `CN(C)CC[C@@H](c1ccc(Cl)cc1)c1ccccn1`, the parasite load remaining in assay [1] was 51.2% (inactive). In addition, the viability in assay [1] is 68.9%. Further, the inhibition in [2] is -6% (inactive); in assay [5] it was -2.84% (inactive); in assay [6], -2.76% (inactive). The fluorescence ratio (interference) in [3] is 0.9 (inactive). Besides, the fluorescence ratio is 0.95 (inactive) in assay [4] and 0.91 (inactive) in assay [7]. Moreover, the z-score in assay [8] was 0.0729 (inactive). In addition, the nuclear beta-catenin stimulation is -1.2% (inactive) in assay [9] (at 10 µM) and 0.3% in assay [9] (stimulation, at 2 µM). Further, the insulin secretion stimulation in assay [10] was 81.7% (active). The viability decrease in assay [11] is -5.1% (inactive). In [12], the tube area decrease is -4% (inactive). Further, in [13], the GLP1 secretion stimulation was 5.7% (inactive). In assay [14], the inhibition of viability is 28.8% (inactive). In addition, the viability decrease (inhibition) in assay [15] was 35.9% (inactive); in assay [16] it was -3.4% (inactive).
For the molecule `C[C@H](NC(CCc1ccccc1)C(=O)O)C(=O)N1CCC[C@H]1C(=O)O` (some centres not stated), the parasite load remaining in [1] was 94.1% (inactive) and 49.6% (inactive). Also, the viability in assay [1] was 70.8% and 156%. The inhibition was -5% (inactive) in assay [2], 1.19% (inactive) in assay [5] and 2.98% (inactive) in [6]. Moreover, the fluorescence ratio (interference) in assay [3] was 1 (inactive). The fluorescence ratio in assay [4] was 1.07 (inactive); in [7] it was 1 (inactive). For the same molecule, the z-score in [8] was 0.126 (inactive). Further, the nuclear beta-catenin stimulation in assay [9] (at 10 µM) is -0.9% (inactive); in assay [9] (stimulation, at 2 µM), -2.8%. Moreover, the insulin secretion stimulation in assay [10] is 0.1% (inactive). Besides, the viability decrease in assay [11] was -6.3% (inactive). Also, the tube area decrease in [12] was -8% (inactive). Besides, in [13], the GLP1 secretion stimulation is 1.4% (inactive). For the same molecule, in assay [14], the inhibition of viability was 2.7% (inactive). Besides, the viability decrease (inhibition) in assay [15] is -8.4% (inactive); in assay [16], -2.7% (inactive).
Turning to `Nc1nc(N)nc(-c2cc(Cl)ccc2Cl)n1`, the parasite load remaining in assay [1] was 141% (inactive) and 22.8% (inactive). For the same molecule, in assay [1], the viability is 129% and 67.5%. The fluorescence ratio in assay [4] was 1.05 (inactive); in [7], 1.02 (inactive). Also, the figures for the inhibition in [5] and in [6] were -1.19% (inactive) and 2.21% (inactive), respectively. Besides, the z-score in [8] is 0.00875 (inactive). In addition, the nuclear beta-catenin stimulation in [9] (at 10 µM) is 0.6% (inactive); in [9] (stimulation, at 2 µM), 0.3%. In assay [10], the insulin secretion stimulation was 2% (inactive). Further, in assay [11], the viability decrease is 20.3% (inactive). The tube area decrease in assay [12] was -11.3% (inactive). In assay [13], the GLP1 secretion stimulation was -1.2% (inactive). Moreover, the inhibition of viability in [14] was -27.9% (inactive). Also, the viability decrease (inhibition) is -12.5% (inactive) in assay [15] and -18.2% (inactive) in assay [16].
For the molecule `CCC(=O)O[C@]1(C(=O)SCF)[C@H](C)C[C@H]2[C@@H]3C[C@H](F)C4=CC(=O)C=C[C@]4(C)[C@@]3(F)[C@@H](O)C[C@@]21C`, in assay [1], the parasite load remaining was 82.3% (inactive) and 83.8% (inactive). Moreover, the viability in assay [1] was 68.2% and 100%. For the same molecule, the values for the fluorescence ratio in assay [4] and in assay [7] were 1 (inactive) and 1.02 (inactive), respectively. The inhibition in assay [5] was 5.94% (inactive); in assay [6] it was 5.29% (inactive). For the same molecule, the nuclear beta-catenin stimulation in [9] (at 10 µM) is 0.9% (inactive); in assay [9] (stimulation, at 2 µM), 2.7%. Besides, the insulin secretion stimulation in assay [10] is 0.4% (inactive). For the same molecule, the viability decrease in [11] is -30.2% (inactive). The tube area decrease in assay [12] was -19.4% (inactive). Moreover, the GLP1 secretion stimulation in assay [13] is 9.8% (inactive). Moreover, the inhibition of viability in assay [14] is 6.27% (inactive). The viability decrease (inhibition) in assay [15] was 39.6% (inactive); in [16], -7.2% (inactive).
Turning to `C#C[C@]1(O)CC[C@H]2[C@@H]3CCc4cc(OC)ccc4[C@H]3CC[C@@]21C`, the parasite load remaining in assay [1] was 48% (inactive) and 32.2% (inactive). Moreover, the viability in [1] was 96.9% and 76.9%. Further, the fluorescence ratio in assay [4] and in assay [7] was 1 (inactive) each time. The inhibition was 3.56% (inactive) in assay [5] and 1.44% (inactive) in [6]. Moreover, the nuclear beta-catenin stimulation in assay [9] (at 10 µM) was 3.3% (inactive); in assay [9] (stimulation, at 2 µM), 0.6%. Further, the insulin secretion stimulation in assay [10] is 0.5% (inactive). The viability decrease in assay [11] is 1.9% (inactive). In addition, the tube area decrease in [12] was 10.3% (inactive). Moreover, the GLP1 secretion stimulation in [13] is 16.1% (inactive). In addition, the inhibition of viability in assay [14] is 45% (inactive). Moreover, the viability decrease (inhibition) is 110% (active) in [15] and 26.6% (inactive) in assay [16].
